Compound activity (PubChem)
Shown are actives, neighbours in structure and some others; about 0.54% of the full set was active somewhere.
EPAC2 ag: activates human EPAC2 exchange factor. EPAC2 activation, biochemical qHTS; response scale: 100% = 6.5 mM cAMP response. AID 720711. Q8WZA2. Potency, µM (doses to about 154 µM), usual class: activators. 360,000 tested, 0.079% active; also: nearly all actives have a fitted effect of over 50% in size
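Readout is BODIPY fluorescence (480 nm excitation, 540 nm emission), which falls as labeled GDP is exchanged off Rap1B. EPAC2 at 100 nM acted on 250 nM RAP1B-BODIPY-GDP with 50 uM GDP present.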
EPAC2 antagonist: blocks human EPAC2 exchange factor | 360,000 tested, 0.18% active | EPAC2 GEF exchange of Rap1B-BODIPY-GDP, fluorescence | Potency, µM (series often up to 114 µM), usual class: inhibitors | AID 720708; also: nearly all actives have a fitted effect of over 45% in size
EPAC1 antag: blocks human EPAC1 exchange factor; O95398; EPAC1 GEF assay, Rap1b-BODIPY-GDP exchange fluorescence; Potency, µM (series often up to 115 µM), usual class: inhibitors; 360,000 tested, 0.14% active; also: nearly all actives have a fitted effect of over 50% in size
TDP1 inh: TDP1 (human) enzyme inhibition | 350,000 tested, 0.28% active | AID 485290 | Potency, µM (titrated, usually from 130 µM), most hits filed as inhibitors | Q9NUW8 | recombinant TDP1, AlphaScreen DNA substrate cleavage; also: nearly all actives have a fitted effect of over 40% in size
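Enzyme-compound mixtures sat 15 min at room temperature, followed by a 5 min reaction with 15 nM final substrate and 10 min with AlphaScreen beads. Recombinant human Tdp1 was used at 1 nM final.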
EPAC1 ag: agonists of human EPAC1; O95398; EPAC1 agonist qHTS, biochemical assay; response scale: 100% = response to 6.5 mM cAMP; Potency, µM (doses to about 154 µM), actives largely listed as activators; 360,000 tested, 0.073% active; also: nearly all actives have a fitted effect of over 60% in size
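Nucleotide exchange assay: 100 nM EPAC1 with 250 nM Rap1B loaded with BODIPY-GDP and 50 uM GDP, room temperature. Fluorescence (480/540 nm) read every 5 min for 30 min; signal change normalized to 6.5 mM cAMP as full agonist.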
ERG-DNA inh: blocks human ERG Ets domain binding to DNA | P11308 | fluorescence polarization, His-ERG Ets domain / labelled DNA | Potency, µM (series often up to 76.9 µM), usual class: inhibitors | 370,000 tested, 0.028% active | AID 624246; active = well fitted inhibition curve with a large enough effect in the polarisation, with a control signal flat; inconclusive = small, poorly fitted or top-dose-only effect, or effect the other way, or a change in a side signal; inactive = no such curve, though single readings can be large or run the other way; the % refers to the polarisation;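 also: polarization taken with two DNA probes labelled with fluorescein and Texas red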
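His-tagged ERG Ets domain (1 uM in the protein solution; 300mM KCl, 50mM Tris-HCl, 1mM EDTA, 1mM DTT, pH 7.5) received compound, then a probe mix of 5 nM fluorescein-DNA and 100nM Texas-615-DNA. Fluorescence polarization was read for both dyes.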
Each line names hits and unclear results; the compound was inactive in the other large screens. Unless noted, calls follow the shape of the dose curve; as a rule, active = well fitted curve in the direction sought with a large enough effect; inconclusive = small, poorly fitted or top-dose-only effect, or another doubt; inactive = no such curve, though single readings can be large; an effect the other way counts as inactive or inconclusive.

CC1CCCN(c2nc3ccccc3nc2C(C#N)S(=O)(=O)c2ccccc2)C1 (configuration not stated)	EPAC1 ag 56µM
Cc1cccc(C(=O)N=c2c(C#N)cc3c(=O)n4cccc(C)c4nc3n2Cc2ccco2)c1	EPAC1 antag 50µM, TDP1 inh 16µM
CCC1CCCCN1Cc1nc2c(c(=O)n(C)c(=O)n2C)n1Cc1c(F)cccc1Cl (configuration not stated)	none (no result: EPAC2 ag, EPAC2 antagonist, EPAC1 antag, EPAC1 ag, ERG-DNA inh)
CC1(C)OC(=O)C(=Cc2ccc(-c3ccc(Cl)c(C(=O)O)c3)o2)C(=O)O1	TDP1 inh 50.1µM
CC1CCC2C(=O)N3C(CCC(C)[C@@H]3c3ccc(-c4ccco4)cc3)C(=O)N2C1c1cccc(N2CCCC2=O)c1 (some centres not stated)	none (no result: EPAC2 ag, EPAC2 antagonist, EPAC1 antag, EPAC1 ag, ERG-DNA inh)
CC1CN(S(=O)(=O)c2cccc(C(=O)Nc3ccccc3N3CCOCC3)c2)CC(C)O1 (configuration not stated)	EPAC1 ag 25.1µM
CC(=O)c1ccc2c(c1)C1C=CCC1C(c1ccncc1)N2 (configuration not stated)	none
CCN1/C(=C/C=C/c2oc3ccc(-c4ccccc4)cc3[n+]2CC)Oc2ccc(-c3ccccc3)cc21	EPAC2 ag 63.1µM, EPAC1 ag 39.8µM, ERG-DNA inh 31.6µM
Cc1cccc(OCCn2c(CCNC(=O)C3CCCCC3)nc3ccccc32)c1	none (no result: EPAC2 ag, EPAC2 antagonist, EPAC1 antag, EPAC1 ag, ERG-DNA inh)
C[C@@H](Nc1nc(Cl)nc2nc[nH]c12)c1ccccc1	none (no result: EPAC2 ag, EPAC2 antagonist, EPAC1 antag, EPAC1 ag, ERG-DNA inh)
CCOc1ccc(CC(=O)NCc2ccc3c(c2)cc(C)n3C)cc1	ERG-DNA inh 39.8µM
Cc1ccc(/C=C/C(=O)Nc2ccc(S(=O)(=O)Nc3onc(C)c3C)cc2)cc1	ERG-DNA inh 28µM (no result: TDP1 inh)
O=S(=O)(Nc1nccs1)c1ccc(NCc2cc(Br)cc(Br)c2O)cc1	EPAC2 antagonist 2.8µM, EPAC1 antag inconclusive
COCCSc1nnc(NC(=O)C2CC(=O)N(C3CCCC3)C2)s1 (configuration not stated)	none
Cc1cc(N2C(=O)c3ccccc3C2=O)n[nH]1	none (no result: EPAC2 ag, EPAC2 antagonist, EPAC1 antag, EPAC1 ag, ERG-DNA inh)
Cc1ccc(C)c(OCC(=O)Nc2nonc2NC(=O)COc2cc(C)ccc2C)c1	none
CCc1nnc(NC(=O)C2CC(=O)N(C3CCCCC3)C2)s1 (configuration not stated)	TDP1 inh 22.4µM
COc1ccc(CNC(=O)COC(=O)c2ccc(S(=O)(=O)NCc3ccco3)cc2)cc1	TDP1 inh 17.8µM
COc1ccccc1C(C(=O)c1ccccc1)c1ccc(O)cc1 (configuration not stated)	EPAC2 antagonist 56.2µM (no result: TDP1 inh, ERG-DNA inh)
Cc1ccc(S(=O)(=O)N2CCCCC2)cc1C(=O)Nc1ccc(S(=O)(=O)Nc2ncccn2)cc1	TDP1 inh 32µM
CC1CCC2C(=O)N3C(CCC(C)C3c3ccc(-c4ccco4)cc3)C(=O)N2C1c1ccc(-c2ccco2)cc1 (configuration not stated)	TDP1 inh 3.55µM (no result: EPAC2 ag, EPAC2 antagonist, EPAC1 antag, EPAC1 ag, ERG-DNA inh)
O=C1c2ccccc2C(c2nnnn2Cc2ccccc2)N1CCc1c[nH]c2ccccc12 (configuration not stated)	EPAC2 antagonist 75.2µM (no result: TDP1 inh, ERG-DNA inh)
O=C(Nc1ccccc1)c1ccc(S(=O)(=O)NCc2ccco2)cc1	none
O=C(Cn1ncc2c3ccccc3n(Cc3cccc(Cl)c3)c2c1=O)N1CCCCC1	none (no result: EPAC2 ag, EPAC2 antagonist, EPAC1 antag, EPAC1 ag)
O=C1c2ccccc2C(=O)N1c1cccc2ncccc12	none (no result: EPAC2 ag, EPAC2 antagonist, EPAC1 antag, EPAC1 ag, ERG-DNA inh)
O=C(CC1CCCC1)Nc1ccc(Cl)c(S(=O)(=O)N2CCOCC2)c1	none
Cc1nnc(Sc2cc(NCCO)c([N+](=O)[O-])c3nonc23)s1	none
Cn1c2cc(S(C)=O)sc2c2cnn(Cc3ccccc3F)c(=O)c21 (configuration not stated)	none (no result: EPAC2 ag, EPAC2 antagonist, EPAC1 antag, EPAC1 ag, ERG-DNA inh)
CC(C)(C)c1ccc(OCCC(=O)OCC(=O)Nc2ccc(N3CCOCC3)cc2)cc1	EPAC1 ag 70.8µM
N#C/C(=C(/O)C(Cl)(Cl)Cl)c1nc2ccccc2[nH]1	EPAC2 antagonist 13µM (no result: TDP1 inh)
COc1ccc(C2c3c(ncn(CCc4ccccc4)c3=N)Oc3ccc4ccccc4c32)cc1OC (configuration not stated)	none (no result: EPAC2 ag, EPAC2 antagonist, EPAC1 antag, EPAC1 ag, ERG-DNA inh)
